Compound activity: PubChem BioAssay, National Center for Advancing Translational Sciences (NCATS)
Hits are enriched below; roughly 11% of the tested compounds scored in any of these assays.
JMJD2A Tudor: qHTS Assay for Inhibitors of JMJD2A-Tudor Domain. Lysine-specific demethylase 4A (Homo sapiens), O75164. Potency, µM (titrated, usually from 114 µM), for inactives: at the top dose activity change, negative = inhibition, usual class: inhibitors. actives 4.4% (n = 390,000). AlphaScreen JMJD2A-Tudor / H3K4me3 peptide binding; further: potency means the concentration at half of the fitted maximal effect; on the % scale 0 is the no-effect control and ±100 the full control effect; nearly all actives have a fitted effect of over 50% in size
BAZ2B block: qHTS Assay for Inhibitors of BAZ2B; Bromodomain adjacent to zinc finger domain protein 2B (Homo sapiens), Q9UIF8; AlphaScreen BAZ2B-H3K14Ac peptide displacement; Potency, µM (top dose mostly 114 µM), inactives show at the top dose activity change, negative = inhibition, most hits filed as inhibitors; actives 4.4% (n = 360,000); further: potency means the concentration at half of the fitted maximal effect; on the % scale 0 is the no-effect control and ±100 the full control effect; nearly all actives have a fitted effect of over 60% in size
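AlphaScreen displacement of biotin-H3(5-23)K14Ac peptide (50 nM final) from BAZ2B (50 nM final) in PBS pH 7.4, 0.01% Tween-20; complex preformed 30 min RT, then compounds (top 110 uM) 30 min RT, beads 20 min dark.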
G9a inh: qHTS Assay for Inhibitors of Histone Lysine Methyltransferase G9a; Histone-lysine N-methyltransferase EHMT2 (Homo sapiens), Q96KQ7; G9a H3K9 monomethylation, AlphaScreen, 2 h; Potency, µM (highest dose often 102 µM), inactives show top-dose activity, negative = inhibition, actives largely listed as inhibitors; actives 8.8% (n = 350,000); AID 504332, 2011; further: potency means the concentration at half of the fitted maximal effect; on the % scale 0 is the no-effect control and ±100 the full control effect; nearly all actives have a fitted effect of over 75% in size
Target sequence (Q96KQ7 913-1193 limits assumed): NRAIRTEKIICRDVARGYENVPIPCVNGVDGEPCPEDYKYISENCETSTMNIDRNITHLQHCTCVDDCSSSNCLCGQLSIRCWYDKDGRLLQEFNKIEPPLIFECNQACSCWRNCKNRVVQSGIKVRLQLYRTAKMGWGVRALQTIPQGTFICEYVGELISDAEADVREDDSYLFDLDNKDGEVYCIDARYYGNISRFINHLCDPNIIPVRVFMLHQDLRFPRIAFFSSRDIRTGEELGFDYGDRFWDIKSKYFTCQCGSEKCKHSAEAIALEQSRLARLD
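Step 1: enzyme (final 20 nM) with compound, 15 min RT. Step 2: substrate peptide 500 nM and SAM 20 uM, 2 h RT. Step 3: anti-H3K9me1 antibody and AlphaScreen beads, 10 min, then plate read.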
PI5P4K alpha inh: qHTS for Inhibitors of phosphatidylinositol 5-phosphate 4-kinase (PI5P4K); max response, %; actives 1.2% (n = 330,000); PI5P4Kalpha enzyme, ADP-Glo luminescence, 60 min; active compounds read low; Phosphatidylinositol 5-phosphate 4-kinase type-2 alpha (Homo sapiens), P48426; active means max response of -50% or lower; inconclusive means between -30% and -50%; inactive means -30% or higher; further: value at the top dose of about 77 µM; on the % scale 0 is the no-effect control and ±100 the full control effect
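ADP-Glo luminescence end-point read after a 60 min room-temperature kinase reaction of PI5P4Kalpha plus substrate, initiated with ATP at 5 microM final. Buffer: 0.038 M HEPES pH 7.4, EGTA, 0.1% CHAPS, 5% DMSO.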
HP1b binding inh: HTS for Inhibitors of HP1-beta Chromodomain Interactions with Methylated Histone Tails; AlphaScreen HP1-beta / biotin-H3K9me3 peptide binding; actives 0.56% (n = 390,000); Chromobox protein homolog 1 (Homo sapiens), P83916; Potency, µM (doses to about 114 µM), for inactives: top-dose activity change, negative = inhibition, usual class: inhibitors; AID 540317, 2011; further: potency means the concentration at half of the fitted maximal effect; nearly all actives have a fitted effect of over 70% in size
Target sequence (P83916 whole entry, looked up): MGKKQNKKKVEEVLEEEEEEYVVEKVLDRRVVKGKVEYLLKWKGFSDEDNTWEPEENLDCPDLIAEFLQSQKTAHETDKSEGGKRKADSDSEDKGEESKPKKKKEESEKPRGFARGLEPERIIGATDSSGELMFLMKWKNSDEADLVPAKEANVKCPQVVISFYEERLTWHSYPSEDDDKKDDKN
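Compound inhibition of the preformed complex between 50 nM HP1-beta and 50 nM biotinylated H3K9me3 peptide was read by AlphaScreen. Buffer was PBS pH 7.4 with 0.01% Tween-20. Incubations ran 30 min at room temperature, with 10 ug/mL donor/acceptor beads.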
L3MBTL1 inh: qHTS Assay for the Inhibitors of L3MBTL1; Lethal(3)malignant brain tumor-like protein 1 (Homo sapiens), Q9Y468; AlphaScreen L3MBTL1–H3K9me1 peptide binding; Potency, µM (top dose mostly 57.1 µM), without a hit: top-dose activity, negative = inhibition, hits mostly inhibitors; actives 0.66% (n = 230,000); AID 485360, 2010; further: potency means the concentration at half of the fitted maximal effect; on the % scale 0 is the no-effect control and ±100 the full control effect; nearly all actives have a fitted effect of over 60% in size
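Displacement of a biotinylated histone H3(1-15) peptide monomethylated at Lys9 (75 nM) from L3MBTL1 (50 nM) was measured by AlphaScreen after a 30 min room-temperature compound incubation; cefsulodin titration served as intraplate control.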
An asterisk follows results filed as active; ? = inconclusive; . = not tested or not shown; ! = not active in a repeat; [ ] = remark or other dose. Unless noted, the call rests on the fitted dose curve; in most records, active means well fitted inhibition curve with a large enough effect; inconclusive means small, poorly fitted or top-dose-only effect; inactive means no such curve, though single readings can be large or run the other way.

SMILES	JMJD2A Tudor	BAZ2B block	G9a inh	PI5P4K alpha inh	HP1b binding inh	L3MBTL1 inh
Cc1ccc(-c2c(=O)n(O)c3ccccc3[n+]2[O-])cc1	?	-20.0%	50.1µM*	-0.5	-10.3%	.
NC(Cc1ccc(Cl)cc1)C(=O)O (stereo not given)	.	.	9.47µM*!	.	.	.
COc1ccc(C(=O)Nc2ccc(S(=O)(=O)NCc3ccco3)cc2)cc1OC	?	-1.0%	39.8µM*	.	-0.4%	-7.4%
COC(=O)C1=C[C@@H](C(=O)OC)[C@@H]2C3=C(C(=O)[C@@]2(C)NC(=O)c2ccccc2)[C@H](C)[C@@H]2C(=O)N(Cc4ccccc4)C(=O)[C@@H]2[C@@H]3C1	-18.6%	.	.	.	26.0%	.
CCCCCn1c(=O)[nH]c2cc(C(=O)Nc3ccc(OC)c(OC)c3)ccc2c1=O	-13.3%	4.3%	1.9%[59 µM]	.	10.3%	.
COc1cccc(C(=O)CSc2nnc(CNc3nc(-c4ccccc4)cs3)n2C)c1	-31.2%	-14.0%	8.91µM*	2.8	-18.6%	-5.1%
Clc1ccc2[nH]c3c(c2c1)CCc1cn[nH]c1-3	79.4µM*	?	35.5µM*	2.0	?	-8.5%
O=C(c1ccccc1)N1CCN(C(=S)NCc2ccco2)CC1	-1.0%	.	-23.9%	3.7	8.9%	-10.3%
Cc1cccc(C)c1NC(=O)C(c1ccccc1F)n1c(=O)c(-c2ccco2)nc2ccccc21 (stereo not given)	.	.	.	-67.3*	.	.
COc1ccc(OCC(O)CN(CCO)CC(O)Cn2ccc3ccccc32)cc1 (stereo not given)	-21.8%	-4.4%	10.2%[59 µM]	4.8	21.1%	-6.9%
NC(=O)c1cc([N+](=O)[O-])ccc1NCCc1ccccc1	-19.9%	-32.7%	10.5%	?	3.5%	-7.5%
CC1CCCN(S(=O)(=O)c2ccc(S(=O)(=O)NC(C)c3cccs3)cc2)C1 (stereo not given)	-18.6%	-0.1%	39.8µM*	.	-3.8%	.
Cc1cc(C)c(N)c(C(=O)O)c1	-10.6%	0.2%	-1.6%[12.7 µM]	-0.3	41.1%	.
COc1ccc(-c2sc(Nc3ccccc3)n[n+]2-c2ccc(F)cc2)c(C)c1C	?	?	?	-16.3	-3.0%	-4.7%
COCCNC(=O)CSc1nc(-c2ccccc2C)nc2c1c(=O)n(C)c(=O)n2C	3.6%	5.5%	5.9%[59 µM]	.	27.2%[57 µM]	.
CC(=O)N1CCN(c2ccc(NCc3ccco3)cc2)CC1	-17.1%	?	8.7%[0.501 µM]	.	31.7%	-8.1%
Cc1cc(C(=O)COC(=O)c2cc(O)c3ccccc3c2O)c(C)n1CC1CCCO1 (stereo not given)	31.6µM*	50.1µM*	10µM*	?	28.2µM*	?
CN(C)CCn1nnnc1SCC1=C(C(=O)O)N2C(=O)[C@@H](NC(=O)Cc3csc(N)n3)[C@@H]2SC1	.	.	6.3%[21.5 µM]	.	.	.
COC(=O)CN1C(=O)CSc2ccc(S(=O)(=O)Nc3ccc(C(C)=O)cc3)cc21	0.0%	-1.7%	2.9%[59 µM]	.	-8.7%	.
CC(=O)c1ccc(N2CCN(CC3CCCCC3)CC2)cc1	35.5µM*	?	50.1µM*	-8.3	?	-0.5%
COc1cc(Nc2nn(-c3ccc(OC(F)(F)F)cc3)nc2C(C)=O)cc(OC)c1	-7.9%	-2.6%	1.7%[59 µM]	.	36.2%	.
CCS(=O)(=O)N1CCC(C(=O)NCCC(C)C)CC1	-19.3%	1.5%	12.4%[59 µM]	.	5.5%	.
COC(=O)c1nc(Nc2cc(F)cc(F)c2)nc(NC2CCCC2)n1	-13.7%	.	.	.	.	.
COc1ccc(-n2c(SCC(=O)NCc3ccc(C)cc3)nc3n[nH]c(C)c3c2=N)cc1	-20.2%	-2.8%	-3.8%[59 µM]	.	21.6%	.
O=C1C=C(c2ccc(C(=O)O)cc2)C[C@@H](c2ccc3c(c2)OCO3)C1	79.4µM*	50.1µM*	1.6%[0.501 µM]	?	0.6%	?
SMILES	JMJD2A Tudor	BAZ2B block	G9a inh	PI5P4K alpha inh	HP1b binding inh	L3MBTL1 inh
Nc1cnn(Cc2ccccc2F)c1	50.1µM*	39.8µM*	?	-6.5	?	?
O=S(=O)(Nc1ccc(O)c2ccccc12)c1ccc(F)cc1	50.1µM*	.	.	-12.8	?	.
O=c1ccc2[n+]([O-])c3ccc(O)cc3oc-2c1	-19.6%	10µM*	10µM*	-23.4	?	3.16µM*
COc1cccc(/C=N/n2c(-c3cc(C)[nH]n3)n[nH]c2=S)c1	3.16µM*	-33.8%	2.51µM*	-15.9	?	2.9%
COc1ccc(C(NC(=O)/C=C/c2ccco2)c2ccc(OC)c(OC)c2)cc1 (stereo not given)	-15.6%	?	17.8µM*	-19.6	-0.9%	?
O=C(CSc1nc2c(c(=O)[nH]1)CN(Cc1ccc(F)cc1)CC2)Nc1cccc(C(F)(F)F)c1	-9.3%	-4.7%	-3.4%[59 µM]	.	21.0%	.
Cc1cc(C)n(-c2nnc(NC34CC5CC(CC(C5)C3)C4)nn2)n1	25.1µM*	31.6µM*	22.4µM*	-12.3	?	?
CC(C)CC(=O)Nc1ccc(S(=O)(=O)NCc2ccco2)cc1	-23.8%	-37.6%	17.8µM*	-14.6	22.6%	.
CCn1c(=O)c2sccc2n2c(CCCC(=O)N3CCN(c4ccc(OC)cc4)CC3)nnc12	-15.0%	0.7%	-7.3%[59 µM]	.	10.9%	.
COc1ccc(C(=O)NCCCCCC(=O)N/N=C/c2ccco2)cc1OC	-14.3%	1.0%	-8.1%	2.4	19.2%	0.0%
O=C(/C=C/c1ccccc1)NC(=S)NNC(=O)c1ccco1	-5.4%	-1.1%	10µM*	-23.3	14.8%	83.5%
NNC(=O)c1nc[nH]c1C(=O)Nc1ccccc1	?	1.26µM*	?	-0.6	49.0%	-2.2%
O=S(=O)(c1ccccc1F)N1CCN(c2nc(-c3cccs3)nc3ccccc23)CC1	-8.2%	.	.	.	21.1%	.
Cc1ccccc1-c1nc2scc(CCNS(=O)(=O)c3ccccc3)n2n1	-17.6%	3.6%	2.9%[59 µM]	.	7.2%[57 µM]	.
OC(COc1ccc2c(c1)OCO2)CN1CCCCC1 (stereo not given)	8.6%	-9.1%	-2.2%	-6.3	25.0%	.
CCn1c(CC(=O)Nc2cccc(OC)c2)nnc1SCC(=O)Nc1nccs1	-10.1%	7.6%	56.2µM*	.	24.1%	-3.2%
CCn1cc(C(=O)N2CCN(c3cccc(Cl)c3)CC2)c(=O)c2cc(S(=O)(=O)N3CCC(C)CC3)ccc21	-34.0%	.	?	.	0.5%	.
COc1ccc(C2C(C#N)=C(N)OC3=C2C(=O)CC(C)(C)C3)cc1 (stereo not given)	11.6%	-9.5%	15.1%	-5.2	40.1%	-6.3%
